Data on seven molecules can be found in PubChem BioAssay (NCI).

Molecules are shown by their SMILES. The panel holds about 83,000 compounds, 20% with a hit somewhere; the sample as a whole holds those more often.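 Testing used 96-well plates and a 48-hour single-concentration exposure. Example: -40 means 40% of the starting cells died.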 Values without a mark were called inactive. The source made the active and inactive calls. The calls were made as follows: active = growth percent below 10; inactive = the rest.

Some test systems named below: DU-145 prostate; K-562 leukemia; MALME-3M melanoma; MDA-MB-231 breast; RXF 393 renal; SF-268 CNS; SF-295 CNS; SF-539 CNS; UACC-257 melanoma; M14 melanoma; HCT-15 colon; HT29 colon; SNB-75 CNS; SNB-19 CNS; U251 CNS; PC-3 prostate; SK-MEL-5 melanoma; UACC-62 melanoma; LOX IMVI melanoma; SK-MEL-28 melanoma.
Holding throughout (test): NCI-60 one-dose screen, 48 h (100 = growth as untreated, 0 = no growth, -100 = all killed)
What all share (conditions): 10 µM unless noted

`CN(C)CCCNc1nc(-c2cccc(C(Cl)(Cl)Cl)c2)nc(C(Cl)(Cl)Cl)n1`: the growth in the assay with DU-145 prostate is 112%; in the assay with K-562 leukemia, 88.2%; in the assay with MALME-3M melanoma, 88.9%; in the assay with MDA-MB-231 breast, 95.8%; in the assay on RXF 393 renal, 109%; in the assay with SF-268 CNS it was 106%. Besides, the growth with SF-295 CNS was 94.1%; in the assay with SF-539 CNS, 110%; with UACC-257 melanoma it was 119%; in the assay with M14 melanoma, 102%; in the assay on HCT-15 colon, 108%; in the assay on HT29 colon, 94.9%. Besides, the growth in the assay with SNB-75 CNS was 83.1%; in the assay on SNB-19 CNS, 102%; in the assay with U251 CNS, 105%; in the assay on PC-3 prostate, 98.4%; with SK-MEL-5 melanoma, 103%; in the assay with UACC-62 melanoma it was 99.6%. Also, the growth in the assay on LOX IMVI melanoma is 87.7%; in the assay with SK-MEL-28 melanoma it was 103%.
With `COc1cc(NCc2cn(-c3ccc(C(=O)O)cc3)nc2-c2ccc(C(=O)O)cc2)cc(OC)c1OC`, the growth in the assay on DU-145 prostate is 93.8%; with K-562 leukemia, 107%; with MALME-3M melanoma it was 80.8%; with MDA-MB-231 breast, 76.4%; with RXF 393 renal, 105%; in the assay on SF-268 CNS, 95.6%. The growth with SF-295 CNS is 102%; with SF-539 CNS, 90.2%; in the assay on UACC-257 melanoma, 99.7%; in the assay with M14 melanoma, 96.5%; with HCT-15 colon, 106%; in the assay with HT29 colon, 106%. In addition, the growth in the assay with SNB-75 CNS is 77.8%; in the assay with SNB-19 CNS, 97.4%; in the assay on U251 CNS it was 92.2%; in the assay with PC-3 prostate it was 96.9%; in the assay on SK-MEL-5 melanoma it was 95.2%; with UACC-62 melanoma, 94.4%. In addition, the growth was 95.9% with LOX IMVI melanoma and 103% in the assay on SK-MEL-28 melanoma.
Consider `CC1=CCc2ccccc21`, for which the growth was 111% with DU-145 prostate; 94.1% with K-562 leukemia; 101% in the assay on MALME-3M melanoma; 94.5% in the assay on MDA-MB-231 breast; 111% with RXF 393 renal; 110% in the assay with SF-268 CNS. The growth was 101% in the assay on SF-295 CNS; 112% with SF-539 CNS; 105% in the assay on UACC-257 melanoma; 105% with M14 melanoma; 109% in the assay with HCT-15 colon; 95.7% with HT29 colon. Besides, the growth in the assay on SNB-75 CNS was 83.9%; in the assay on SNB-19 CNS, 101%; in the assay on U251 CNS it was 103%; in the assay on PC-3 prostate it was 86.2%; with SK-MEL-5 melanoma, 101%; in the assay with UACC-62 melanoma, 86.2%. The growth with LOX IMVI melanoma is 105%; in the assay on SK-MEL-28 melanoma it was 104%.
`C[C@@H](NC(=O)[C@@H](CC(=O)N1CCC(N2CCCCC2)CC1)N1C(=O)[C@@H](N2C(=O)OC[C@@H]2c2ccccc2)[C@H]1/C=C/c1cccc(Cl)c1)c1ccccc1`: the growth was 88.1% with DU-145 prostate; -8.32% (active) with K-562 leukemia; -33.7% (active) in the assay on MALME-3M melanoma; 33.2% in the assay with MDA-MB-231 breast; 60.5% in the assay with RXF 393 renal; 67.9% in the assay on SF-268 CNS. Also, the growth in the assay with SF-295 CNS was 82%; in the assay with SF-539 CNS it was 75.7%; in the assay with UACC-257 melanoma, 57.2%; with M14 melanoma, -46.6% (active); with HCT-15 colon it was 32.8%; in the assay on HT29 colon it was 1.92% (active). In addition, the growth with SNB-75 CNS was 70.8%; in the assay with SNB-19 CNS, 82.2%; in the assay on U251 CNS it was 55.2%; in the assay on PC-3 prostate, 56.1%; with SK-MEL-5 melanoma, -89% (active); in the assay with UACC-62 melanoma, 89.5%. In addition, the growth in the assay with LOX IMVI melanoma is -43.2% (active); in the assay with SK-MEL-28 melanoma, -29.4% (active).
For `N#CCCc1c[nH]c2ccccc12`, the growth in the assay with DU-145 prostate is 107%; in the assay on K-562 leukemia, 85.4%; in the assay with MALME-3M melanoma, 98.9%; in the assay with MDA-MB-231 breast it was 97.1%; with RXF 393 renal, 107%; with SF-268 CNS it was 91%. Also, the growth in the assay on SF-295 CNS is 98.3%; with SF-539 CNS it was 95.9%; with UACC-257 melanoma, 90.9%; in the assay with M14 melanoma, 94.7%; in the assay on HCT-15 colon, 104%; with HT29 colon, 91.1%. Further, the growth was 76.4% with SNB-75 CNS; 105% with SNB-19 CNS; 91.3% in the assay with U251 CNS; 78.6% in the assay with PC-3 prostate; 92.1% with SK-MEL-5 melanoma; 98.6% in the assay with UACC-62 melanoma. Further, the growth with LOX IMVI melanoma is 90.5%; with SK-MEL-28 melanoma it was 106%.
With `O=C(OCc1ccc2c(Cl)cc(Cl)c(O)c2n1)N1CCN(C(=O)c2cc3cc(F)ccc3[nH]2)CC1`, the growth is -10.4% (active) in the assay on DU-145 prostate; 13.3% in the assay on K-562 leukemia; 38.2% with MALME-3M melanoma; 28.2% in the assay with MDA-MB-231 breast; 16.4% with RXF 393 renal; 31.1% with SF-268 CNS. Also, the growth in the assay with SF-295 CNS is 25.1%; with SF-539 CNS, -20.1% (active); in the assay on UACC-257 melanoma, 25.1%; with M14 melanoma, 7.85% (active); in the assay with HCT-15 colon it was 10.6%; in the assay with HT29 colon, 99.1%. Besides, the growth is 28.6% in the assay on SNB-75 CNS; 50.2% with SNB-19 CNS; 8.06% (active) with U251 CNS; 15.8% with PC-3 prostate; -33% (active) with SK-MEL-5 melanoma; 35.3% with UACC-62 melanoma. For the same molecule, the growth in the assay on LOX IMVI melanoma was 12.2%; in the assay on SK-MEL-28 melanoma, 60.7%.
Take `c1coc2occoc=2o1`: the growth in the assay with DU-145 prostate was 111%; in the assay on K-562 leukemia it was 99.1%; in the assay on MALME-3M melanoma it was 103%; in the assay with MDA-MB-231 breast it was 108%; in the assay on RXF 393 renal, 117%; in the assay on SF-268 CNS, 105%. Besides, the growth in the assay on SF-295 CNS is 99.1%; with SF-539 CNS, 95.2%; in the assay on UACC-257 melanoma it was 106%; in the assay on M14 melanoma it was 101%; in the assay on HCT-15 colon, 102%; in the assay on HT29 colon it was 106%. For the same molecule, the growth is 97.4% in the assay on SNB-75 CNS; 107% in the assay with SNB-19 CNS; 101% in the assay on U251 CNS; 96.8% in the assay on PC-3 prostate; 97.2% in the assay with SK-MEL-5 melanoma; 102% in the assay with UACC-62 melanoma. Further, the growth with LOX IMVI melanoma is 102%; with SK-MEL-28 melanoma, 112%.
